Results published in publication PMC5540273 (PLoS ONE, 2017).

How the values were obtained:
Details in all cases: concentration: 1 μM, replicates: in singlicate; n = 1
RIOK1 = test system: RIOK1
RIOK2 = test system: RIOK2
RIOK3 = test system: RIOK3
RIPK1 = test system: RIPK1
RIPK2 = test system: RIPK2
RIPK4 = test system: RIPK4
RIPK5 = test system: RIPK5
ROCK1 = test system: ROCK1
ROCK2 = test system: ROCK2
ROS1 = test system: ROS1
[1] = test system: RPS6KA4(Kin.Dom.1-N-terminal)
[2] = test system: RPS6KA4(Kin.Dom.2-C-terminal)
[3] = test system: RPS6KA5(Kin.Dom.1-N-terminal)
[4] = test system: RPS6KA5(Kin.Dom.2-C-terminal)
[5] = test system: T1, RSK1(Kin.Dom.1-N-terminal)
T1 construct: gene RPS6KA1

[6] = test system: T2, RSK1(Kin.Dom.2-C-terminal)
T2 construct: gene RPS6KA1

[7] = test system: T3, RSK2(Kin.Dom.1-N-terminal)
T3 construct: gene RPS6KA3

[8] = test system: T4, RSK2(Kin.Dom.2-C-terminal)
T4 construct: gene RPS6KA3

[9] = test system: T5, RSK3(Kin.Dom.1-N-terminal)
T5 construct: gene RPS6KA2

[10] = test system: T6, RSK3(Kin.Dom.2-C-terminal)
T6 construct: gene RPS6KA2
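Note: KINOMEscan kinase panel screen.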

Row | Structure (SMILES) | %Inh (RIOK1) | %Inh (RIOK2) | %Inh (RIOK3) | %Inh (RIPK1) | %Inh (RIPK2) | %Inh (RIPK4) | %Inh (RIPK5) | %Inh (ROCK1) | %Inh (ROCK2) | %Inh (ROS1) | %Inh [1] | %Inh [2] | %Inh [3] | %Inh [4] | %Inh [5] | %Inh [6] | %Inh [7] | %Inh [8] | %Inh [9] | %Inh [10]
1 | COc1cccc(C2=C(Nc3ccc(Cl)c(C(=O)O)c3)C(=O)NC2=O)c1 [SB-390769] | 0% | 0% | 5% | 0% | 21% | 7% | 100% | 28% | 12% | 0% | 17% | 0% | 13% | 0% | 29% | 0% | 100% | 20% | 14% | 0%
2 | CNC(=O)c1ccccc1Nc1nc(Nc2ccc(N3CCOCC3)cc2)ncc1Cl.Cl [GSK1576028] | 100% | 90.7% | 100% | 36% | 35% | 79% | 80% | 53% | 37% | 90.9% | 99.7% | 0% | 90% | 44% | 100% | 54% | 100% | 0% | 99.3% | 25%
3 | CCS(=O)(=O)c1ccc(OC)c(Nc2nccc(-c3c(-c4cccc(NC(=O)c5c(F)cccc5F)c4)nn4ncccc34)n2)c1 [GSK326180] | 30% | 0% | 56% | 0% | 83% | 27% | 10% | 2% | 18% | 0% | 16% | 0% | 25% | 0% | 64% | 0% | 0% | 0% | 29% | 0%
4 | Cc1cccc(Nc2nc(N[C@H]3CCNC3)ncc2C(N)=O)c1.Cl [GSK2197149] | 99.8% | 28% | 89% | 0% | 0% | 90.7% | 1% | 67% | 45% | 32% | 0% | 0% | 2% | 0% | 22% | 31% | 31% | 0% | 23% | 4%
5 | Cc1ccc(F)c(C(=O)Nc2cccc(-c3nn4ccccc4c3-c3ccnc(Nc4cccc(F)c4)n3)c2)c1F [GSK361061] | 23% | 26% | 5% | 2% | 61% | 4% | 0% | 0% | 3% | 21% | 34% | 0% | 21% | 0% | 65% | 7% | 4% | 0% | 0% | 7%
6 | Cc1ccc(C(=O)N2CC[C@@H](O)C2)cc1-n1c(C)cc(OCc2ccc(F)cc2F)c(Br)c1=O | 12% | 0% | 29% | 0% | 46% | 0% | 0% | 0% | 0% | 0% | 2% | 0% | 0% | 0% | 0% | 0% | 0% | 0% | 0% | 18%
7 | COc1cccc(NC(=O)NC2CCN(c3ccnc(Nc4cc(OC)c(OC)c(OC)c4)n3)C2)c1 (centres unmarked) [GSK1379763] | 85% | 0% | 82% | 6% | 29% | 49% | 0% | 4% | 9% | 23% | 0% | 0% | 0% | 35% | 12% | 4% | 0% | 8% | 12% | 0%
8 | CC(C)c1nc(-c2cccc(NS(=O)(=O)c3c(F)cccc3F)c2F)c(-c2ccnc(Nc3ccc(N4CCOCC4)nc3)n2)s1 [GSK2008607] | 22% | 0% | 17% | 0% | 96.3% | 15% | 92.6% | 0% | 0% | 35% | 0% | 0% | 2% | 0% | 100% | 12% | 41% | 0% | 45% | 0%
9 | CC(=O)N1CCN(c2ccc(Nc3nccc(-c4sc(C(C)C)nc4-c4cccc(NS(=O)(=O)c5cccc(Cl)c5)c4)n3)cn2)CC1 [GSK1660437] | 19% | 10% | 4% | 0% | 93.2% | 0% | 37% | 0% | 18% | 21% | 10% | 0% | 14% | 0% | 10% | 0% | 0% | 4% | 5% | 0%
10 | Cc1occc1-c1ncc(OC[C@@H](N)Cc2c[nH]c3ccccc23)cc1-c1ccc2[nH]nc(C)c2c1.O=C(O)C(F)(F)F [GSK682037] | 95.1% | 6% | 83% | 0% | 12% | 0% | 0% | 74% | 79% | 26% | 8% | 0% | 49% | 0% | 7% | 0% | 79% | 0% | 22% | 0%
